Reference: PubChem BioAssay AID504374 (National Center for Advancing Translational Sciences (NCATS), 2011)
Values joined by “and” are separate entries in the source; they are usually repeats but may differ in a detail not shown here. Equal values may be shown once. Among all 1,500 compounds or so, about 100 (6.7%) were called active. Inconclusive results (about 7%) are left out. Calls follow the shape of the dose curve; as a rule, active = well fitted inhibition curve with a large enough effect; inconclusive = small, poorly fitted or top-dose-only effect, or effect the other way; inactive = flat fitted curve, though single readings scatter. Only a selection was taken, and actives are over-represented in it overall.

Target: Runt-related transcription factor 1 (Homo sapiens) + Core-binding factor subunit beta (Homo sapiens) (UniProt Q01196+Q13951)
Assay: qHTS Assay for Compounds Blocking the Interaction Between CBF-beta and RUNX1 for the Treatment of Acute Myeloid Leukemia: Hit Validation; also: nearly all actives have a fitted effect of over 60% in size
Details: AlphaScreen CBFb-His/RUNX1-biotin binding; series mostly up to 59.8 µM
Excerpt: NIH Chemical Genomics Center [NCGC]
NIH Molecular Libraries Probe Production centers Network [MLPCN]
Assay Submitter (PI): Paul Liu
Core Binding Factor (CBF) abnormalities are associated with 20-25% of all acute myeloid leukemias (AML), of which 5-10% are further sub classified as acute myelomonocytic leukemia with eosinophilia, also known as M4Eo in the FAB classification scheme. This subtype of leukemia is usually associated with chromosome 16 inversion (p13:q22). Chromosome 16 inversion results in formation of the fusion oncogene CBFB-MYH11, which encodes the fusion protein CBF-beta-SMMHC.
It has been hypothesized that the interference of CBF-beta and RUNX1 binding could have therapeutic implications for patients with CBF mediated leukemias. We developed a CBF-beta and RUNX1 binding assay in AlphaScreenTM format and optimized it for high throughput screening to search for inhibitors. The goal of this project is to screen MLPCN's compound collection (MLSMR) for identifying the inhibitors of the interaction between CBF-beta and RUNX1 proteins as research probes. If these probes work well in the animal models, the ultimate goal of this project is to development a new drug treatment for this disease.
This assay can not be used to assess how apparent inhibitors interfere with protein binding, and whether inhibitors specifically bind to either protein. Disruption of this protein-protein interaction, through any mechanism, is the intended target activity.
The present data set was run to confirm the activity of hits from the primary screen.
NCGC Assay Protocol Summary:
Step, Parameter, Description
(1) Reagent, 3 uL CBFb-His/RUNX1-biotin mix incubated together for 20 minutes at room temperature (30 nM each)
(2) Compound or control, 23 nL compound stock solution
(3) Incubation, 15 minutes at Room temperature
(4) Reagent, 1 uL 50 ng each of beads (Nickel beads and streptavidin beads)
(5) Incubation, 90 minutes at Room temperature
(6) Detection, Excitation=365 nm Emission=440 nm, Envision reader in AlphaScreenTM mode
Keywords: MLSMR, MLPCN, NIH Roadmap, qHTS, NCGC, Core binding factor, CBF, CBF-beta, Acute myeloid leukemia
Potency is read from the fitted curve at half-maximal effect.

Chain of Runt-related transcription factor 1 (Homo sapiens) + Core-binding factor subunit beta (Homo sapiens) (Q01196 whole entry, looked up): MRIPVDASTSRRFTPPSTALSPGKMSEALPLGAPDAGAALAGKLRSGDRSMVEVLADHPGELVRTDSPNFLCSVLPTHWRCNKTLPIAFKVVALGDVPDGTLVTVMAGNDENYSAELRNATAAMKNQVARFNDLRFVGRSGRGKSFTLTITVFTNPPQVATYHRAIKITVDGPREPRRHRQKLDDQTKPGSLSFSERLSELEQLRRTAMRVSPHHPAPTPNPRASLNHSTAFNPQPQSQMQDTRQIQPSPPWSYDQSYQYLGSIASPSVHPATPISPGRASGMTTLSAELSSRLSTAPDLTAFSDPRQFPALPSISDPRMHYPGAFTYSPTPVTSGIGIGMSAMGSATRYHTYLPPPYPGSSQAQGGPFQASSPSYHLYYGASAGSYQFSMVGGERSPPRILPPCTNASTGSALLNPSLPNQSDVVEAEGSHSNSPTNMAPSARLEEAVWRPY
Chain of Runt-related transcription factor 1 (Homo sapiens) + Core-binding factor subunit beta (Homo sapiens) (Q13951 whole entry, looked up): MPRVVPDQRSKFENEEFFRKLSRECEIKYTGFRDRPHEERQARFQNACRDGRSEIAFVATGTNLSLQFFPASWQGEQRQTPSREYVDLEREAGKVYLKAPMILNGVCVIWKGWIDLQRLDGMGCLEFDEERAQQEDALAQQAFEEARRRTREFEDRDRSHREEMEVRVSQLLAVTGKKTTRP

Potency, inactive:
O=C(O)COCC(=O)N1CCN(C2c3ccccc3-c3ccccc32)CC1, COc1cc(/C=N/Nc2ccc(S(N)(=O)=O)cc2[N+](=O)[O-])cc(OC)c1O, CCCCNC(=O)NCCN1CCOCC1, Cc1cc(OCC(=O)c2cccc(C(F)(F)F)c2)n2cnnc2n1, CCOC(=O)N1CCN(CC(=O)Nc2sc(CC)cc2C(=O)c2ccc(OC)cc2)CC1, CCCCC(=O)Nc1ccc(NC(=S)NC(=O)c2ccco2)cc1OC, Clc1ccc(-c2ccccc2)nn1, Cc1oc(S(=O)(=O)N2CCCC2)cc1C(=O)Nc1ccc(F)cc1, CC(C)(C)C(=O)Nc1ccc(NC(=O)C(C)(C)C)cc1, Cc1nc(C)c(-c2ccnc(/N=C/NO)n2)s1, COc1ccc(/C=N/NC(=S)Nc2cc(C(F)(F)F)ccc2Cl)cc1, CCOC(=O)/C(C#N)=C/Nc1ccccc1OC(F)(F)F, N#Cc1cnn(-c2ccccc2)c1NC(=O)CN1CCOCC1, Clc1ccccc1/C=C/c1nc(-c2ccccn2)no1, COc1ccc(CCn2cnc3c([nH]c4ccccc43)c2=O)cc1, O=C(OCC(O)COC(=O)c1cccnc1)c1cccnc1, CSc1ccc(NC(=O)Nc2cc(C)ccn2)cc1, CC(C)NC(=O)Nc1cccc(Cl)c1, COC(=O)CC1C(=O)NCCN1C(=S)Nc1ccc(F)cc1 (stereo unspecified), O=C(Nc1ccccc1)NC1CCCCNC1=O (stereo unspecified), C=CCOc1c(CCC)cc(CCC)cc1C(N)=O, COc1ccc(/C=N/NC(=O)c2ccc3nc[nH]c3c2)cc1OC, C[N+](C)(C)CCCN(Cc1ccc2c(c1)OCO2)C(=O)NC1CCCCC1, CNC(=O)/C(C#N)=C1\SC(Cc2ccc(F)cc2)C(=O)N1c1ccccc1C (stereo unspecified), CCOc1ccccc1/C=C(/C#N)C(N)=O, S=c1[nH]ccn1-c1ccccc1Cl, CCOC(=O)NC1=NCC(C)S1 (stereo unspecified), CC(=O)Nc1ccc(OCCOc2ccc([N+](=O)[O-])cc2)cc1, COc1ccc(/C=N/NC(=O)c2ccco2)cc1OCc1ccccc1, CC(=O)NNC(=S)Nc1cccc(F)c1, COc1ccc2c(C)cc(C)nc2n1, CCOc1cc(/C=N/n2c(C)nnc2C)ccc1O, O=[N+]([O-])c1ccccc1CSc1ccccn1, c1ccc(-c2ccc(-c3ccccn3)s2)nc1, CCOC(=O)c1c2c([nH]c(=S)c1C#N)CCCC2, CCOC(=O)CC(=O)CSc1nc(CC)c(C)cc1C#N, COc1ccc(N/C=C2\C(=O)c3c(sc(C)c3C)N(C)S2(=O)=O)cc1, CCn1c(NC(=O)C(C)C)c(-c2cccs2)c(=O)c2ccccc21, COC(=O)Cc1[nH]c(=O)[nH]c1C(=O)OC, O=C(NC(=S)Nc1ccccc1N1CCCC1)c1ccco1, O=C(Nc1ccc(Cl)cc1)Nc1ccc(C(=O)N2CCOCC2)cc1, CC(C)(C)N1CCC1C(N)=O (stereo unspecified), Cc1onc(-c2c(F)cccc2Cl)c1C(O)c1ccc(F)cc1 (stereo unspecified), COCCn1c(-c2ccc(Cl)cc2)nc2oc3cc(OC)ccc3c(=O)c2c1=O, Cc1cc2nc(-c3ccccc3)cc(=O)n2[nH]1, NNC(=O)c1ccc(COc2ccc([N+](=O)[O-])cc2)o1, O=C(CSc1n[nH]c(=O)[nH]c1=O)N1CCCCCC1, Cc1c(C(=O)/C=C/N(C)C)nnn1-c1ccc(Cl)c(Cl)c1, CC1=NN(c2nc3ccccc3s2)C(O)(C(F)(F)F)C1 (stereo unspecified), Oc1ccc2ccccc2c1C=Nc1ccccc1, Cc1cc(C)n2cnnc2n1, CCOC(=O)/C(C#N)=C/Nc1cc(F)ccc1C, N#Cc1ccc(S(=O)(=O)N2CCCN(c3ccc(C(F)(F)F)cn3)CC2)cc1, O=S(=O)(c1ccc(C(F)(F)F)cc1)N1CCCN(c2ccc(C(F)(F)F)cn2)CC1, O=C(COc1ccc([N+](=O)[O-])cc1Cl)N1CCOCC1, Cc1ccc(Cn2nc(C)cc2C(=O)Nc2ccc(Cl)cc2)cc1, COc1ccc(NC(=O)c2cccs2)cn1, COc1ccc(CCN(C)CCC(=O)Nc2cccc(C)c2)cc1OC, COC(=O)c1ccc(OC)c(OC)c1Cl, CCC(=O)Nc1cccc(C(=O)OC)c1, Cn1c(=O)c2c(Nc3ccc(F)cc3)cc(=O)n(-c3ccccc3)c2n(C)c1=O, CC(=O)c1cc(C#N)c(SCc2ccccn2)nc1C, C=CCNC(=S)Nc1c(C(=O)OC)[nH]c2cc(OC)ccc12, COc1cc(C2C(C#N)=C(N)OC3=C2C(=O)CC(C)(C)C3)ccc1OCCN1CCOCC1 (stereo unspecified), Nn1c(SCC(=O)Nc2ccc(S(N)(=O)=O)cc2)nnc1C(F)(F)F, CCOC(=O)N1CCC(NS(=O)(=O)c2ccccc2)CC1, O=C(CC1NCCNC1=O)NC1Cc2ccccc2C1 (stereo unspecified), Cc1cc(C)nc(N2N=C(C(F)(F)F)CC2=O)n1, CCNC(=O)COC(=O)c1cc(S(=O)(=O)N2CCCCC2)ccc1C, Cc1ccc(/C=N/N2CCN(c3ccccn3)CC2)o1, Cc1nn2c(NCCOCCO)c3c(nc2c1-c1ccccc1)CCC3, CCOC(=O)CN1NC2(CCCCCC2)NC1=S, CCN(CCS(=O)(=O)c1ccc(Cl)cc1)C(=O)Nc1ccccc1, O=C(c1ccc(Cn2cc(Cl)c([N+](=O)[O-])n2)cc1)N1CCN(Cc2ccccc2)CC1, CC(=O)C1C(=O)CC(c2ccc(Cl)cc2)CC1=O (stereo unspecified), CC(=O)NCC1(O)CCCC(C)C1 (stereo unspecified), Cc1onc(-c2ccccc2)c1C(=O)NC(=S)NNC(=O)c1ccco1, O=C(O)c1ccccc1C1Nc2ccccc2C(=O)N1CCCN1CCOCC1 (stereo unspecified), C/C(O)=C(\C#N)P(=O)(c1ccccc1)c1ccccc1, O=C(Oc1ccc2c(c1)O/C(=C\c1ccncc1)C2=O)c1cccs1, COC(=O)c1ccc(Cn2cc([N+](=O)[O-])cn2)cc1, CCC1(C)N=C(N)Nc2nc3cc(C)c(C)cc3n21 (stereo unspecified), COc1ccc(/C(C#N)=C/c2ccccn2)cc1, O=C(CN1CCCc2ccccc21)N1CCc2ccccc21, Cc1onc(-c2c(F)cccc2Cl)c1C(=O)Nc1ccccc1N1CCOCC1, Cc1ccccc1Nc1ncc(C#N)c(N)n1, CCCc1nc2sc3ccccc3c(=O)c2c(=O)n1Cc1ccc(OC)cc1, CCCN(CCC)C(=O)CC(c1ccccc1)c1ccco1 (stereo unspecified), Nc1ncccc1OCc1ccc(Cl)c(Cl)c1, CSC(=Nc1ccccc1)Nc1ccccc1, Cc1cc(C)cc(NC(=O)NCC(O)COc2ccc([N+](=O)[O-])cc2)c1 (stereo unspecified), CC(C)(C)c1ccc(CCC2OCC(C[N+]3(C)CCOCC3)O2)cc1 (stereo unspecified), Cc1ccc(NC(=S)Nc2ccccn2)cc1C

Potency, active:
CC(=O)Oc1cc(-c2coc3cc(OC(C)=O)c(OC(C)=O)c(OC(C)=O)c3c2=O)cc(OC(C)=O)c1OC(C)=O 1 µM, Cc1cc2nc3ccc(=[N+](C)C)cc-3sc2cc1N 6.31 µM, CCCC(=O)c1cc(O)c(O)cc1O 4.47 µM, CCCC(=O)NC(c1cccs1)c1cc([N+](=O)[O-])c2cccnc2c1O (stereo unspecified) 3.98 µM, COc1ccccc1/C=C/C=N/n1c(-c2ccccn2)n[nH]c1=S 11.2 µM, CC(c1ccccn1)N(CCN(C)C)C(=S)Nc1cccc(F)c1 (stereo unspecified) 3.44 µM, O=C(NC(=S)NNC(=O)c1ccccc1O)c1ccco1 1.26 µM, COCCCN1CCN(C2Cc3ccccc3Sc3ccc(Cl)cc32)CC1 (stereo unspecified) 12.2 µM, Oc1ccccc1/C=N/Nc1ncc(Br)cn1 3.55 µM, O=c1cc2c(=O)oc3cc(O)c(O)oc3c2c(O)c1O 0.447 µM, COc1cc(O)c2c(c1)oc(=O)c1c3cc(O)c(O)cc3oc21 3.16 µM, NC(=S)N/N=C/c1ncc(C(F)(F)F)cc1Cl 25.1 µM, CCN(CC)c1ccc(/C=N/NC(=O)c2ccco2)c(O)c1 31.6 µM, c1ccc(-c2ccc(-c3ccccn3)nn2)nc1 2.82 µM, O=[N+]([O-])c1cc2c(cc1/C=N/n1c(-c3ccccn3)n[nH]c1=S)OCO2 10 µM, CC1=NN(c2ccccc2)C(=O)/C1=C/C=C/c1ccc(N(C)C)cc1 1.12 µM, O=C(O[C@@H]1OC2COC(=O)c3cc(O)c(O)c(O)c3-c3c(cc(O)c(O)c3O)C(=O)O[C@@H]([C@H]1O)[C@@H]2O)c1cc(O)c(O)c(O)c1 0.224 µM, Oc1ccc(/C=N/NC(=S)Nc2cccnc2)c(O)c1O 1.26 µM, Cc1ccccc1NC(=S)N(CCN(C)C)C(C)c1ccccn1 (stereo unspecified) 4.86 µM, c1cnc2c(c1)ccc1cccnc12 1.12 µM, c1ccc(-c2n[nH]c(-c3ccccn3)n2)nc1 1 µM and 708 nM, c1ccc(CSc2ccc(-c3ccccn3)nn2)nc1 2.51 µM, Cc1ccc(C)c(NC(=S)N(CCN(C)C)C(C)c2ccccn2)c1 (stereo unspecified) 4.86 µM
